# In ChEMBL document CHEMBL2218924, “A broad activity screen in support of a chemogenomic map for kinase signalling research and drug discovery” (Biochem J, 2013):
# Biological target: Casein kinase I isoform gamma-1 (Homo sapiens) (UniProt Q9HCP0)
# Conditions: at 10 µM
# Sequence of Casein kinase I isoform gamma-1 (Homo sapiens) (Q9HCP0 whole entry, looked up, canonical isoform): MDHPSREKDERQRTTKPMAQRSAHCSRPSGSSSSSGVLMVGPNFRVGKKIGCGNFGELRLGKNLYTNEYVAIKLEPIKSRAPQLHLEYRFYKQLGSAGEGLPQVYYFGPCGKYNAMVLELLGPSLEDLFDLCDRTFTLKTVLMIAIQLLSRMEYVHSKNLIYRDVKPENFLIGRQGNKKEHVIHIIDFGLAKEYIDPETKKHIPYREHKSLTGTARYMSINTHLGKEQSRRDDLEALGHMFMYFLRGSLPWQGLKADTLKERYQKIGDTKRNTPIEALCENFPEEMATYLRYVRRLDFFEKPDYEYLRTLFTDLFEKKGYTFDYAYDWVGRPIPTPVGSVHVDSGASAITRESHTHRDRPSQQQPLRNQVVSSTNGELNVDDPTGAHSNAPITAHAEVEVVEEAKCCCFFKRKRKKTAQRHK
row,Compound,residual activity [%]
1,CCCC(=O)Oc1ccc2[nH]c(C(=O)c3cc4ccccc4[nH]3)cc2c1,92
2,Cn1sc(=O)n(Cc2ccccc2)c1=O,89
3,Nc1n[nH]c2nc3ccccc3nc12,69
4,COc1cc2nccc(Oc3ccc(NC(=S)NC(=O)c4ccccc4C)cc3)c2cc1OC,63
5,Nc1ncnc2c1cnn2-c1ccccc1,99
6,O=c1cc(N2CCOCC2)oc2c1ccc1ccccc12,94
7,O=C(O)/C=C/c1cc(Br)c(Br)c(Br)c1Br,76
8,O=C1NC(=O)c2c1c1c3ccccc3[nH]c1n1cncc21,40
9,O=C(Nc1nc2ccccc2n1CCN1CCOCC1)c1cccc([N+](=O)[O-])c1,67
10,COc1ccc2c(c1)c(C1=C(c3c[nH]c4ccccc34)C(=O)NC1=O)cn2CCCN(C)C,96
11,O=C(c1ccccc1)c1ccc(N2CCOCC2)cc1O,100
12,NC(=O)Nc1sc(-c2ccc(F)cc2)cc1C(N)=O,71
13,O=C(c1cc2cc(O)ccc2[nH]1)c1cc2cc(O)ccc2[nH]1,10
14,CCCCc1c(-c2ccc(O)cc2)[nH]c2nccnc12,61
15,N#C/C(=C1/Nc2ccccc2S1)c1ccnc(NCCc2cccnc2)n1,29
16,COc1cc2c(cc1OC)-c1n[nH]c(Nc3cccc(F)c3)c1C2,73
17,CCN(CC)CCNC(=O)c1c(C)[nH]c(/C=C2\C(=O)Nc3ccc(Cl)cc32)c1C,14
18,Nc1ncnc2c1c(-c1ccc(Oc3ccccc3)cc1)cn2C1CCCC1,73
19,CC(C)c1nn(-c2c(Cl)cccc2Cl)c2nc(Cc3ccc(OCCO)cc3)[nH]c(=O)c12,89
20,O=c1cc(N2CCNCC2)oc2c(-c3ccccc3)cccc12,97
21,O=C1Nc2ccc(Cl)cc2/C1=C/c1cc(Cl)c(O)c(Cl)c1,75

# Biological target: Casein kinase I isoform delta (Homo sapiens) (UniProt P48730)
# Conditions: at 1 µM
# Sequence of Casein kinase I isoform delta (Homo sapiens) (P48730 whole entry, looked up, canonical isoform): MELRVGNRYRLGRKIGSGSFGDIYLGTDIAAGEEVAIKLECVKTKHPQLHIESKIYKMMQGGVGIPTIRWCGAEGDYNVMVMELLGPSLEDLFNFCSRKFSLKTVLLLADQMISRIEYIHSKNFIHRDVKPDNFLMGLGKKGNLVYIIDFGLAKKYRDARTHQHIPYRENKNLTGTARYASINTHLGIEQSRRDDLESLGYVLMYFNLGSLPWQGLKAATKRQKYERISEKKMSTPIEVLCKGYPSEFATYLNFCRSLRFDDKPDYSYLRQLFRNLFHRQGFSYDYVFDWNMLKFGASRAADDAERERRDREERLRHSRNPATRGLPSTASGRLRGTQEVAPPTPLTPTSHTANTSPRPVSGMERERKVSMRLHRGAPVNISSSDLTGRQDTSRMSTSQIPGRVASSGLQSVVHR
row,Compound,residual activity [%]
1,CCCC(=O)Oc1ccc2[nH]c(C(=O)c3cc4ccccc4[nH]3)cc2c1,87
2,Cn1sc(=O)n(Cc2ccccc2)c1=O,81
3,Nc1n[nH]c2nc3ccccc3nc12,75
4,COc1cc2nccc(Oc3ccc(NC(=S)NC(=O)c4ccccc4C)cc3)c2cc1OC,85
5,NCCNc1ncc(C(N)=O)c(Nc2cccc(C(F)(F)F)c2)n1,79
6,CC(C)(C)n1nc(Cc2cccc3ccccc23)c2c(N)ncnc21,40
7,Nc1ncnc2c1cnn2-c1ccccc1,85
8,O=c1cc(N2CCOCC2)oc2c1ccc1ccccc12,98
9,O=C(O)/C=C/c1cc(Br)c(Br)c(Br)c1Br,56
10,O=C1NC(=O)c2c1c1c3ccccc3[nH]c1n1cncc21,15
11,O=C(Nc1nc2ccccc2n1CCN1CCOCC1)c1cccc([N+](=O)[O-])c1,64
12,COc1ccc2c(c1)c(C1=C(c3c[nH]c4ccccc34)C(=O)NC1=O)cn2CCCN(C)C,79
13,O=C(c1ccccc1)c1ccc(N2CCOCC2)cc1O,88
14,Nc1nc(Nc2ccc(S(N)(=O)=O)cc2)nn1C(=O)c1c(F)cccc1F,100
15,NC(=O)Nc1sc(-c2ccc(F)cc2)cc1C(N)=O,71
16,O=C(c1cc2cc(O)ccc2[nH]1)c1cc2cc(O)ccc2[nH]1,74
17,CCCCc1c(-c2ccc(O)cc2)[nH]c2nccnc12,81
18,N#C/C(=C1/Nc2ccccc2S1)c1ccnc(NCCc2cccnc2)n1,52
19,COc1cc2c(cc1OC)-c1n[nH]c(Nc3cccc(F)c3)c1C2,76
20,Cc1cc(C)c(/C=C2\C(=O)Nc3ccccc32)[nH]1,13
21,CN(C)S(=O)(=O)c1ccc2c(c1)/C(=C/c1cc3c([nH]1)CCCC3)C(=O)N2,92
22,CCN(CC)CCNC(=O)c1c(C)[nH]c(/C=C2\C(=O)Nc3ccc(Cl)cc32)c1C,23
23,Nc1ncnc2c1c(-c1ccc(Oc3ccccc3)cc1)cn2C1CCCC1,56
24,CC(C)c1nn(-c2c(Cl)cccc2Cl)c2nc(Cc3ccc(OCCO)cc3)[nH]c(=O)c12,79
25,O=c1cc(N2CCNCC2)oc2c(-c3ccccc3)cccc12,88
26,O=C1C(Cl)=C(N2C(=O)CCC2=O)C(=O)c2ccccc21,91
27,O=C1Nc2ccc(Cl)cc2/C1=C/c1cc(Cl)c(O)c(Cl)c1,77
